The structures appear in SMILES notation. For some of these results: Entries with a potency or affinity are not part of this list. The source made the active and inactive calls.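 The calls were made as follows, unless noted: active = primary screen hit whose calcium fluorescence ratio, in both repeats, exceeds the weak agonist control mean by 3 SD; inactive = the rest.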

Test [1] relates to TRPC4 beta (transient receptor potential cation channel C4), mouse. Description: TRPC4 cation channel opening, retest – cell-based, Fluo4 calcium, HEK293 TRPC4beta/mu-opioid, duplicates, 10 µM, confirmation (AID 2426;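 active = fluorescence ratio normalized to control raised more than 50% in primary screen plus both repeat runs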;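 as to activation: percent rise of integrated ratio over buffer wells lacking compound which define 0%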). To be noted: Fluo4 calcium fluorescence, at 10 µM; active compounds read high.
The test system of test [2] is transient receptor potential cation channel C4 beta (TRPC4), mouse. In words: TRPC4 cation channel opening, second retest – cell-based, second round, Fluo4, HEK293 TRPC4beta/mu-opioid, 1 µM, confirmation (AID 2461;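 active = primary screen active and over 50% activation in each of two duplicate runs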;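 as to activation: 0% = wells without test compound as baseline of integrated fluorescence ratio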). To be noted: Fluo4 calcium fluorescence, at 1 µM; active compounds read high.
The test system of test [3] is TRPC4 (transient receptor potential cation channel C4 beta), mouse. In words: potentiation of DAMGO EC20 TRPC4 response – cell-based, second round, Fluo-4, HEK293 TRPC4beta/mu-opioid, 1 µM, confirmation (AID 2554;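 active = primary screen hit whose fluorescence ratio, in both repeats, exceeds the weak agonist control mean by 3 SD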). The settings on record: DAMGO EC20, Fluo-4 calcium flux, at 1 µM; active compounds read high. (In general: Calcium assays in cells follow changes in intracellular calcium, usually with a dye or a luminescent sensor.)

Test [4] concerns TRPC4 beta (transient receptor potential cation channel C4), mouse. In words: potentiation of DAMGO EC20 TRPC4 response – cell-based, Fluo-4, HEK293 TRPC4beta/mu-opioid, confirmation (AID 2555). To be noted: DAMGO EC20, Fluo-4 calcium flux, at 10 µM; active compounds read high.
The target of test [5] is Short transient receptor potential channel 4 (Mus musculus) (UniProt Q9QUQ5). Description: blockers of DAMGO-evoked TRPC4 calcium flux – cell-based, Fluo4, HEK293 TRPC4beta/mu-opioid, confirmation (AID 2636;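 active = calcium signal cut by more than 3 SD below the full-agonist control yet still positive, in both repeats and the earlier primary screen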). The settings on record: at 10 µM; active compounds read high.
Test [6] has the same target. Description: blockers of DAMGO-evoked TRPC4 calcium flux – cell-based, second round, Fluo4, HEK293 TRPC4beta/mu-opioid, 1 µM, confirmation (AID 2637;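 active = calcium signal ratio cut to more than 3 SD under the fully stimulated control mean yet still positive, in both repeats and the primary screen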). To be noted: at 1 µM; active compounds read high.
For test [7] the target is unchanged. Description: potentiation of DAMGO-evoked TRPC4 calcium signal – cell-based, HEK293 TRPC4/mu-opioid, Fluo-4 calcium, EC20 DAMGO, dose response (AID 434941;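 active = earlier screen potentiator hit that boosts the TRPC4 ion channel at some dose, with a dose response; inactive = no potentiation, no dose response, or not a prior hit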;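 also: calcium entry triggered by an EC20 dose of DAMGO at the co-expressed mu-opioid receptor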).
Test [8] has the same target. Description: block of DAMGO-driven TRPC4 calcium entry – cell-based, HEK293 TRPC4/mu-opioid, Fluo-4 calcium, dose response (AID 434942;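 active = primary screen inhibitor hit that blocks the TRPC4 channel at some tested dose, yielding a dose curve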).
The target in test [9] is Short transient receptor potential channel 6 (Mus musculus) (UniProt Q61143). Description: TRPC6 blockade by TRPC4 inhibitor hits – cell-based, HEK293, membrane potential dye, duplicate, selectivity assay for TRPC4 inhibitor project, confirmation (AID 434948;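 active = active in primary screen and both duplicates, each dropping signal beyond three positive-control SD with fluorescence still positive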). To be noted: HEK293 TRPC6, membrane potential dye fluorescence, at 10 µM, stimulated with maximal-effect acetylcholine; active compounds read high.

Test [10] shares this target. Description: TRPC6 opening by TRPC4 activator hits – cell-based, HEK293, membrane potential dye, duplicate, selectivity assay for TRPC4 activator project, confirmation (AID 434950;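 active = membrane potential signal rise above negative control mean plus 3 SD in both duplicates, also active in the earlier TRPC4 screen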;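 as to activation: 0% = buffer only wells and 100% = acetylcholine maximal-effect wells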). The settings on record: HEK293 TRPC6, membrane potential fluorescence, at 10 µM; activation: active compounds read high; outcome: activation.
Test [11] has the same target. In words: positive modulators of mouse TRPC6 channel – HEK293 cells, membrane potential dye, duplicate, selectivity assay for TRPC4 potentiator project, confirmation (AID 434952;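 active = compound raising the membrane signal above positive-control mean plus 3 SD in both repeats, and a primary screen hit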). To be noted: HEK293 TRPC6, membrane potential dye fluorescence, at 10 µM, maximal acetylcholine added after compound; active compounds read high.
Test [12] addresses Short transient receptor potential channel 4 (Mus musculus) (UniProt Q9QUQ5). In words: calcium flux activators in TRPC4/5HT1a cells, counter-screen for TRPC4 activator project, cell-based, second counter screen, HEK293 TRPC4/5HT1a, Fluo-4 (AID 434977;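 active = calcium signal rise above buffer-control mean plus 5 SD in both duplicates, and also a hit in the primary screen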;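 as to activation: plate controls were assay buffer for no effect and maximal serotonin response for full effect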). The settings on record: Fluo-4 calcium flux, at 10 µM; active compounds read high.
Test [13] can be described thus: serotonin-gated TRPC4 signal block – cell-based, second counter screen, HEK293 TRPC4/5HT1a, Fluo-4, counter-screen for TRPC4 inhibitor project, confirmation (AID 434978;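 active = primary screen active whose calcium signal fell more than 3 SD beyond the full-serotonin control mean in both duplicate plates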;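 as to outcome: serotonin given first at submaximal then at maximal dose after compound preincubation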). To be noted: Fluo-4 calcium flux, at 10 µM, serotonin added to trigger calcium flux; active compounds read high. (Counterscreens check selectivity or assay interference.)
The subject of test [14] is TRPC4 (mouse), co-expressed with 5HT1a in HEK293. Description: enhancement of serotonin-evoked TRPC4 response – cell-based, second counter screen, HEK293 TRPC4/5HT1a, Fluo-4, counter-screen for TRPC4 potentiator project, confirmation (AID 434979;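 active = signal rise over 3 SD above mean of control wells given weak agonist, in both repeats and first screen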). To be noted: Fluo-4 calcium flux, at 10 µM, serotonin added at its EC20 dose; active compounds read high.
The nature of test [15]: nonspecific calcium rise without TRPC4 – cell-based, HEK293 mu-opioid receptor line, counter-screen for TRPC4 activator project, confirmation (AID 449723;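 active = hit in primary screen, with calcium signal over 5 SD above buffer well mean in both duplicates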;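 also: counter screen cells carry the mu-opioid receptor alone and lack TRPC4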). The settings on record: HEK293 mu-opioid cells, Fluo-4 calcium fluorescence, at 10 µM; active compounds read high.
Test [16] in a line: nonspecific potentiation of DAMGO calcium response – cell-based, HEK293 mu-opioid receptor line, counter-screen for TRPC4 allosteric potentiator project, confirmation (AID 449724;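 active = calcium signal rise more than 3 SD above the low-dose agonist control mean, in both duplicate plates and the primary screen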;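 also: HEK293 cells carrying mu-opioid receptor only with no TRPC4 channel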). To be noted: HEK293 mu-opioid receptor cells, Fluo-4 calcium flux, at 10 µM, compound added before EC20 DAMGO stimulus; active compounds read high.
Test [17] is described as follows: nonspecific flux increase, KCNQ1-free cells – parental CHO cells, counter-screen for KCNQ1 potentiator project (AID 493006;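 active = duplicate-averaged activation above buffer control mean plus 5 SD of those controls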;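 as to activation: fluorescence ratio of max minus min over baseline after K+ and Tl+ depolarization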). The settings on record: parental CHO-K1 cells, FluxOR thallium flux, at 10 µM; active compounds read high.
Test [18] addresses Potassium voltage-gated channel subfamily KQT member 1 (Homo sapiens) (UniProt P51787). In words: enhancement of KCNQ1 channel thallium flux – FluxOR thallium flux, CHO cells, duplicates, confirmation (AID 493007;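 active = potentiation averaged over duplicate wells exceeding buffer-only control mean by more than 3 SD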;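 also: 0% = buffer-only wells and 100% = R-L3 activator control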). To be noted: KCNQ1 cell line, FluxOR thallium flux fluorescence, at 10 µM; active compounds read high, % of reference activator effect, buffer zero.
Test [19] deals with Potassium voltage-gated channel subfamily KQT member 2 (Rattus norvegicus) (UniProt O88943). Description: KCNQ2 thallium flux enhancement – KCNQ2-CHO-K1 cells, selectivity assay for KCNQ1 potentiator project (AID 493009;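 active = mean duplicate potentiation above the buffer control mean plus 5 SD of buffer wells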;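 also: assay conditions were tuned for KCNQ1 rather than KCNQ2 modulators; signal is max minus min fluorescence divided by baseline after thallium stimulus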). To be noted: FluxOR thallium flux fluorescence, at 10 µM; active compounds read high, scaled: buffer 0, activator control 100.
Test [20] has as its target Potassium voltage-gated channel subfamily KQT member 1 (Homo sapiens) (UniProt P51787). Description: KCNQ1 activators by electrophysiology – IonWorks patch clamp, KCNQ1-CHO cells, orthogonal assay for KCNQ1 potentiator project, confirmation (AID 493184;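 active = current rise at least 3 SD above the untreated control mean in each of two repeat wells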). The settings on record: automated patch clamp current, at 10 µM; active compounds read high. A general note: Patch clamp records ionic current or voltage across a cell membrane.

Sequence of Potassium voltage-gated channel subfamily KQT member 1 (Homo sapiens) (P51787 whole entry, looked up): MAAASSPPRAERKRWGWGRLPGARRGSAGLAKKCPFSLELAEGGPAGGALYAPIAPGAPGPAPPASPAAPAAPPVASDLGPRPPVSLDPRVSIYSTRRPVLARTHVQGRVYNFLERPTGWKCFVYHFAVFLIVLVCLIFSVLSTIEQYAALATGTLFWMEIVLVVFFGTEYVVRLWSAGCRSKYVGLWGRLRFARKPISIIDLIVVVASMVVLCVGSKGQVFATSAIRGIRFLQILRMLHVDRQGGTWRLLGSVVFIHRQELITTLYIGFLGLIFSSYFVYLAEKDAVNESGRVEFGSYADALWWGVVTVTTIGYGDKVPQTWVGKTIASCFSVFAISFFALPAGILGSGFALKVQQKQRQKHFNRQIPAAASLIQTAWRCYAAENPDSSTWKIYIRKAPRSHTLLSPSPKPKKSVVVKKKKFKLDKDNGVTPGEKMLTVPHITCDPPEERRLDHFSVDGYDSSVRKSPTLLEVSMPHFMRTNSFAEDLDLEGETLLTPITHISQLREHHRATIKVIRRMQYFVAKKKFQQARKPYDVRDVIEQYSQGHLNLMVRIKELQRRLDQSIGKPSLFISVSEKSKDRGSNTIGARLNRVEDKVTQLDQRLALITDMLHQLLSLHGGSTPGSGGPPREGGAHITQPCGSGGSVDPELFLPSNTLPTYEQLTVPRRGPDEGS
Sequence of Potassium voltage-gated channel subfamily KQT member 2 (Rattus norvegicus) (O88943 whole entry, looked up): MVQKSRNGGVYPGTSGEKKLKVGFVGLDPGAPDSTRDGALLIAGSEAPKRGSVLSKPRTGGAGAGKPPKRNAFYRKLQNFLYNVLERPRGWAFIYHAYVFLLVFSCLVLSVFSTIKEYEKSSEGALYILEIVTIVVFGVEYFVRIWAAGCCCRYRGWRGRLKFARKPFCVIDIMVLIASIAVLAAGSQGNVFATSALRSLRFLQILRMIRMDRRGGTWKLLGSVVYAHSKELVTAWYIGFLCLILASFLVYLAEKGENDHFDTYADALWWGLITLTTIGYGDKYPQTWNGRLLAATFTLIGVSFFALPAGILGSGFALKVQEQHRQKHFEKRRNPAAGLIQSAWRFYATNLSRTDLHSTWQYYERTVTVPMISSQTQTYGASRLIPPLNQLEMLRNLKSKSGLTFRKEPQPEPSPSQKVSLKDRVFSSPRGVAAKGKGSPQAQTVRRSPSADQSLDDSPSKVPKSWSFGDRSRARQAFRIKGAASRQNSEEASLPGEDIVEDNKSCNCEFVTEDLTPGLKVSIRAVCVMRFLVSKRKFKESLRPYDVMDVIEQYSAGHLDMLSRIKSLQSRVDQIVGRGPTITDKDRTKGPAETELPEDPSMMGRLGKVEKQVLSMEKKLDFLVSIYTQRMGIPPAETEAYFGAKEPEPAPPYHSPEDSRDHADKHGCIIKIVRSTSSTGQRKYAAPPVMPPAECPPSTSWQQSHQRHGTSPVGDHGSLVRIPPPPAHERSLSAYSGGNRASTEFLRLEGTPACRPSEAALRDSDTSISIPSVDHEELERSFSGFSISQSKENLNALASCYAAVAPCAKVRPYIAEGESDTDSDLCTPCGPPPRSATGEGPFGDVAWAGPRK
Sequence of Short transient receptor potential channel 6 (Mus musculus) (Q61143 whole entry, looked up): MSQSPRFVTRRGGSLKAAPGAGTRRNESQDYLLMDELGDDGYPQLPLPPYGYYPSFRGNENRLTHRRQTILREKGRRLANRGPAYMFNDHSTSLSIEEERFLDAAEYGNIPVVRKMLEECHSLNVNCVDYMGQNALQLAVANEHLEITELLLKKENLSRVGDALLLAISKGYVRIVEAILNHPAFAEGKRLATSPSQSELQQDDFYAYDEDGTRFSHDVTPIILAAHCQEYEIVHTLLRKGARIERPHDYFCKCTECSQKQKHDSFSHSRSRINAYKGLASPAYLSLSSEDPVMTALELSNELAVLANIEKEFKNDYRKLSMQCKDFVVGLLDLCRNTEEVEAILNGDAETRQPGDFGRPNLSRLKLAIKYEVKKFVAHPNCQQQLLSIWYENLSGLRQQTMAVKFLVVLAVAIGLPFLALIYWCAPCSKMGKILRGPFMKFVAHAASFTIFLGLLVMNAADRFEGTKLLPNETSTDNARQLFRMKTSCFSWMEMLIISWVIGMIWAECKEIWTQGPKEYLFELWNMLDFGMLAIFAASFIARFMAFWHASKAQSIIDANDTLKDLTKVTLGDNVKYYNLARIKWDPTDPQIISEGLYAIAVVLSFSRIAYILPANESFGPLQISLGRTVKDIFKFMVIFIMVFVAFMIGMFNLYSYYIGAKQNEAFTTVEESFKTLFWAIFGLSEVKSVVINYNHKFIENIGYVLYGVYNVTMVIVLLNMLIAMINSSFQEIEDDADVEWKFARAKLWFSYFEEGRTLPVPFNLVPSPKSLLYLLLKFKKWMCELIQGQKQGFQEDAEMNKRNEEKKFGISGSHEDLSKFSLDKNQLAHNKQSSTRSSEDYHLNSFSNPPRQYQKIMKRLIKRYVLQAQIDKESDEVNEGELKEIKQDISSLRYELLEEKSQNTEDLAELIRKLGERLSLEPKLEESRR
Sequence of Short transient receptor potential channel 4 (Mus musculus) (Q9QUQ5 whole entry, looked up): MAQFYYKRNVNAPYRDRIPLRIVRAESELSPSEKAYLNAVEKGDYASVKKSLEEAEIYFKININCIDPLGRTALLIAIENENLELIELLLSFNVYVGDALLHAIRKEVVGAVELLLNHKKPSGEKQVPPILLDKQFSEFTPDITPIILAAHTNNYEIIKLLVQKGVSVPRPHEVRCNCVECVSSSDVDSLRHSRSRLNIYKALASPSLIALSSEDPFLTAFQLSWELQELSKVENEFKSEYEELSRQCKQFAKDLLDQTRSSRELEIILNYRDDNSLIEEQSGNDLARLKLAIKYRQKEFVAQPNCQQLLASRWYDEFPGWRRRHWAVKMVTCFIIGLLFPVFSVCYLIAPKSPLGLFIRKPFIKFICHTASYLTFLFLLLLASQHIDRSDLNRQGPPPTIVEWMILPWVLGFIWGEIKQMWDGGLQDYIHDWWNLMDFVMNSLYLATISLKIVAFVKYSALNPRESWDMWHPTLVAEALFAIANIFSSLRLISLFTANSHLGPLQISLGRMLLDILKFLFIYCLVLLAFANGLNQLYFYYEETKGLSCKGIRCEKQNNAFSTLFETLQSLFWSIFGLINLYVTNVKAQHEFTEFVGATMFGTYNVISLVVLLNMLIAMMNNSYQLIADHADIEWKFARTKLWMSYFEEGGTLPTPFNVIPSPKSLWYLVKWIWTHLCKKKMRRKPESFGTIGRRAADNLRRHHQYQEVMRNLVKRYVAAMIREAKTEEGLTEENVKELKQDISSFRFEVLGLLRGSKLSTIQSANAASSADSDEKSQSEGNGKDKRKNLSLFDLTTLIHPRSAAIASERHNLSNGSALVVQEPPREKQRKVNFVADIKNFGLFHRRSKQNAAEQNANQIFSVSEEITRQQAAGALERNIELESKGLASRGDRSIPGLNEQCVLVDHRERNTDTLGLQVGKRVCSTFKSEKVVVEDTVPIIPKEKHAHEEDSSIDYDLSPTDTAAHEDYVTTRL

Turning to `CC[C@@H](C(=O)[C@@H](C)[C@@H](O)[C@H](C)CCc1ccc(C)c(O)c1C(=O)O)[C@H]1O[C@](CC)([C@H]2CC[C@](O)(CC)[C@H](C)O2)C[C@@H]1C`, the activation is 472% (active) in test [1]; 58.5% (active) in [10]; 177% (active) in test [12]; 82.7% (active) in test [15]; 558% (active) in test [17]. The outcome in test [2], in [3], in test [4], in test [5], in test [6] and in test [7] was inactive. Besides, the result in test [8], in test [9], in test [11], in test [13], in test [14] and in test [16] was inactive. The outcome in test [20] was inactive. The potentiation in test [18] is 149% (active); in test [19] it was 502% (active).
In the case of `CN(C)C(CNC(=O)/C=C/c1cccc(Cl)c1)c1ccccc1` (configuration not stated), the activation was 148% (active) in test [1], 83% (active) in [2] and 49% (active) in test [10]. The outcome in test [3], in test [4], in test [5], in test [6], in [7] and in test [8] was inactive. Besides, the compound was classed as inactive in test [9], in test [11], in [12], in test [13], in test [14] and in test [15]. Further, the result in test [16] was inactive.
As for `CC(=O)Nc1ccc(CN2CCCC(C(=O)c3cccc(C(F)(F)F)c3)C2)cc1` (configuration not stated), the results for the activation in [1] and in test [10] were 96% (active) and 29.5% (active), respectively. Moreover, the outcome in [2], in test [3], in test [4], in [5], in test [6] and in test [7] was inactive. The result in test [8], in test [9], in [11], in [12], in test [13] and in test [14] was inactive. The outcome in [15] and in test [16] was inactive.
Take `COc1ccccc1C(=O)NNC(=S)NC(=O)c1sc2ccccc2c1Cl`: the result in [1], in [2], in test [3], in test [4], in test [5] and in test [6] was inactive. The outcome in test [7], in test [8], in test [9], in [11], in test [14] and in [15] was inactive. The result in test [16] and in test [20] was inactive. For the same compound, the activation in [10] was 30.5% (active); in test [12], 14.7% (active); in test [17] it was 278% (active). Besides, the inhibition in test [13] was 38.3% (active). The potentiation was 150% (active) in test [18] and 287% (active) in test [19].
Take `CCCOc1ccc(C(=O)NC(=S)NNC(=O)c2c(-c3ccccc3)noc2C)cc1`: the activation in test [1] is 107% (active); in [12], 92.6% (active); in [15], 39.4% (active). The result in [2], in [3], in [4], in test [5], in test [6] and in test [7] was inactive. Also, the result in test [8], in [9], in test [10], in test [11], in test [13] and in test [14] was inactive. For the same compound, the result in test [16], in test [17], in test [19] and in test [20] was inactive. Moreover, the potentiation in test [18] was 28.5% (active).
As to `CCCOc1ccc(C(=O)NNC(=S)NC(=O)c2ccccc2)cc1`, the activation was 152% (active) in test [1], 122% (active) in test [12], 39.5% (active) in test [15] and 180% (active) in test [17]. Besides, the outcome in [2], in test [3], in test [4], in test [5], in test [6] and in [7] was inactive. Also, the outcome in test [8], in test [9], in test [10], in [11], in [13] and in test [14] was inactive. Besides, the result in [16] and in [20] was inactive. For the same compound, the potentiation in [18] was 168% (active); in [19], 318% (active).

In general, inhibition refers to how much of the control response was suppressed.

The values are drawn from PubChem BioAssay.
